# Bioassay records (PubChem BioAssay)
# FBPA Giardia inh: Giardia lamblia aldolase inhibition | 290,000 compounds, 0.71% hits | purified Giardia FBPA | Potency, µM (top dose mostly 59.6 µM), inactives show at the highest dose activity, negative = inhibition, hits mostly inhibitors | A8B2U2; also: potency is read from the fitted curve at half-maximal effect; % is scaled to controls: 0 for no effect and ±100 for the full control effect; nearly all actives have a fitted effect of over 55% in size
#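 40 nM FBPA preincubated 10 min at RT with compound (up to 57.5 uM final), then substrate plus GAPDH/TPI/NAD/arsenate coupling and diaphorase/resazurin added. Fluorescence read after 20 min at RT, 525/598 nm.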
# Shiga inhibitor: inhibitors of Shiga toxin in Vero cells. Vero cells, Shiga toxin protein synthesis inhibition reporter. inhibition, % at 38.7 µM. 290,000 compounds, 9.2% hits; in the data active = inhibition mostly above about 28%, no sharp cut-off; inactive = mostly below about 43%; also: 0% is about no effect
# Tb PYK inh: blocks Trypanosoma brucei pyruvate kinase; Potency, µM (titrated, usually from 76.8 µM), without a hit: at the top dose activity, negative = inhibition, usual class: inhibitors; Q57TT1; AID 624173; 410,000 compounds, 0.12% hits; TbPYK enzyme, Kinase-Glo Plus ATP luminescence, 45 min; also: potency is read from the fitted curve at half-maximal effect; % is scaled to controls: 0 for no effect and ±100 for the full control effect; nearly all actives have a fitted effect of over 50% in size
#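 T. brucei PYK with substrate was exposed to pin-transferred compounds across a concentration series, then started with 130 uM ADP (final). After 45 min at room temperature, Kinase-Glo Plus luminescence was read, normalized and curve-fitted.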
# Cycloheximide cs: counter-screen hit for Shiga toxin inhibitors, cycloheximide; cell reporter, cycloheximide protein synthesis inhibition counterscreen; max response, %; 300,000 compounds, 12% hits; AID 2314; in the data active = max response mostly above about 13%, no sharp cut-off; inactive = mostly below about 14%; also: read at 38.3 µM for the half of the compounds with a filed dose; 0% is about no effect
# RE007 growth inh: less growth of the S. pombe RE007 Vpr strain. AID 651644. Potency, µM (series often up to 92.2 µM), inactives show at the top dose activity change, negative = less growth, hits mostly inhibitors. 360,000 compounds, 0.21% hits. S. pombe RE007 Vpr strain, BacTiter-Glo ATP luminescence, 24 h; active = well fitted falling curve with a large enough effect; inconclusive = small, poorly fitted or top-dose-only effect; inactive = no such curve, though single readings can be large or run the other way; also: potency is read from the fitted curve at half-maximal effect; % is scaled to controls: 0 for no effect and ±100 for the full control effect; nearly all actives have a fitted effect of over 50% in size
#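 Fission yeast RE007 carrying one integrated HIV-1 vpr copy, seeded at OD 0.01 in PMG+AL medium with 23 nL pinned compound. Grown 24 h at 30 degrees; viability read by BacTiter-Glo luminescence after 5 min.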
# LmPK inhibitor: blocks Leishmania mexicana pyruvate kinase activity | Q27686 | purified LmPK, Kinase-Glo ATP luminescence, 1 h | Potency, µM (highest dose often 57.5 µM), for inactives: at the top dose activity change, negative = inhibition, hits mostly inhibitors | 290,000 compounds, 0.37% hits | AID 1721; also: potency is read from the fitted curve at half-maximal effect; % is scaled to controls: 0 for no effect and ±100 for the full control effect
# Target sequence (Q27686 whole entry, looked up): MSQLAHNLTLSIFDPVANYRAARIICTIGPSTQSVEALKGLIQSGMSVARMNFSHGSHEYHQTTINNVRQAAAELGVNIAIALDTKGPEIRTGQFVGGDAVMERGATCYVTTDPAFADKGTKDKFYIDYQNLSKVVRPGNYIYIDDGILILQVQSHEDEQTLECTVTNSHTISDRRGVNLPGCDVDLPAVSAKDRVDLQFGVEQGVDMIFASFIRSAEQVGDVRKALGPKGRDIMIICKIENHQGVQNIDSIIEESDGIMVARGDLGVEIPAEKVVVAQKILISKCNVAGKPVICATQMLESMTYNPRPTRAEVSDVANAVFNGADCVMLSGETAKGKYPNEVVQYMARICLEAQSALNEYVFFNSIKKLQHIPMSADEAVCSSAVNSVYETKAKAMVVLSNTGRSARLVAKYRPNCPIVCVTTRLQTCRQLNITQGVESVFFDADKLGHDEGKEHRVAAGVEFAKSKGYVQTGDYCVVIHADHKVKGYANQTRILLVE
#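 In 50 mM imidazole pH 7.2 with 7 mM MgCl2, LmPK (0.1 nM) turned over PEP (0.5 mM) and ADP (0.1 mM) for 1 h at room temperature. Luciferase read-out of ATP.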
# Starred values were filed as active, the others as inactive; i = inactive; ? = inconclusive; . = no result given; [ ] = remark or other dose. The sample as a whole holds a higher share of hits than the screen did. Unless noted, calls follow the shape of the dose curve; as a rule, active = well fitted curve in the direction sought with a large enough effect; inconclusive = small, poorly fitted or top-dose-only effect, or another doubt; inactive = no such curve, though single readings can be large; an effect the other way counts as inactive or inconclusive.
SMILES,FBPA Giardia inh,Shiga inhibitor,Tb PYK inh,Cycloheximide cs,RE007 growth inh,LmPK inhibitor
COc1cccc(/C=C/C(=O)OCC(=O)c2c[nH]c3ccccc23)c1OC,1%,32,-13%,11*,-1%,1%
Oc1oc(-c2cccc3ccccc23)nc1/C=N/c1nccs1,-2%,19,-12%,2,8%,3%
CC(=O)N/N=C\c1ccccc1OC/C=C/c1ccccc1,-11%,93,-11%,22*,-11%,7%
Cc1cccnc1NC(=O)c1cc2ccccc2oc1=O,6%,115*,-1%,30*,-21%,?
COc1ccc(-c2nnc(SCC(=O)O)n2Cc2ccccc2)cc1,21%,0,-6%,-2,-1%,8%
Cc1ccc(-n2nnc(-c3ccnc4ccccc34)n2)cc1,7%,59*,-4%,29*,-12%,1%
O=C(c1cc(-c2ccc(Cl)cc2)on1)N1CCOCC1,6%,111*,1%,29*,4%,-11%
CCCCOC(=O)Nc1nc2ccc(OC)cc2s1,13%,53*,1%,38*,-28%,-5%
O=C(Nc1ccc(F)cc1C(F)(F)F)C1CCN(c2ncccn2)CC1,.,.,-6%,.,.,.
Cc1cc(C(=O)CSc2cccc[n+]2[O-])c(C)n1-c1ccc(Br)cc1,-4%,91*,.,35*,.,7%
COc1ccc(CN=C2NN=C(c3cccc(OC)c3)CS2)cc1,3%,82*,?,42*,-6%,-6%
Cc1cc(Cl)ccc1OCC(=O)N(Cc1ccco1)Cc1ccccc1F,.,.,-1%,.,.,.
Cc1ccc(NC(=O)CSc2nc(-c3ccco3)nc3cc(=O)[nH]n23)cc1C,.,.,-4%,.,.,.
O=C(C#Cc1ccccc1)Nc1ccc(F)cc1,-5%,32*,2%,34*,-14%,-1%
COc1cc(/C=N/Nc2nc(C)cc(C)n2)ccc1O,.,.,5%,.,-15%,.
O=C(N/N=C/C=C\c1ccc([N+](=O)[O-])cc1)c1cccnc1,-2%,12,4%,-1,6%,2%
CS(=O)(=O)c1ccccc1C(=O)Nc1cccc(-c2nc3ccccc3o2)c1,-1%,12,6%,23*,0%,13%
COc1cc(/C=C/C(=O)OC2CC3CCC2(C)C3(C)C)ccc1O (centres undefined),-11%,23,-6%,14*,?,2%
CC(=O)NC1C(=O)N=C(SCC(=O)NC2CCCCC2)NC1=O (centres undefined),-12%,57*,4%,22*,7%,-2%
COc1ccc(-c2nc3ccc(NS(=O)(=O)c4ccc(C)cc4)cc3o2)cc1,.,.,6%,.,.,.
O=C(/C=C/c1cccs1)NC(=S)NNC(=O)c1ccccc1O,-18%,-9,-9%,9,5%,3%
Cc1ccc2nc(-c3ccc(NC(=O)COc4ccc(Cl)c(C)c4)cc3)sc2c1,.,.,-4%,.,.,.
Cc1ccc(C(=O)CCC(=O)Nc2ccccc2F)cc1,3%,39,2%,33*,-18%,-4%
COc1ccc(/C=C2\CCC(C3CCCC3)C2=O)cc1OC (centres undefined),2%,49*,-2%,36*,-13%,-1%
Cc1ccc(/C=C/C(=O)NC(=S)Nc2ccccc2C(=O)NC2CCCCC2)cc1,3%,-6,2%,-1,2%,0%
SMILES,FBPA Giardia inh,Shiga inhibitor,Tb PYK inh,Cycloheximide cs,RE007 growth inh,LmPK inhibitor
c1ccc(OCc2nnc(-c3ccccc3)o2)cc1,6%,118*,-2%,26*,-15%,-1%
CC(C)Oc1ccc(C2CC(=O)N(c3ccc(C(=O)O)cc3)C2=O)cc1 (centres undefined),4%,-11,4%,-2,2%,1%
COc1ccc(-c2nnc(SCC(=O)c3ccc([N+](=O)[O-])cc3)o2)cc1OC,.,.,-4%,.,.,.
Cc1ccc(C(=O)CC(Nc2ccc(F)cc2)c2ccccc2)cc1 (centres undefined),-4%,-1,-2%,1,-9%,0%
COc1cc(CN(C(=O)COc2ccccc2Cl)c2ccccn2)cc(OC)c1OC,.,.,5%,.,.,.
CC(=O)Oc1c(I)cc(I)cc1C(=O)Nc1ccc(Cl)cc1,.,36,0%,24*,4%,-3%
CC(=O)N(Cc1ccco1)Cc1cc2cccc(C)c2n2nnnc12,5%,-7,.,-3,.,5%
CCCc1ccc2oc(C(=O)N3CCC(O)CC3)c(C)c2c1,6%,70*,1%,44*,6%,4%
CCOC(=O)C1CCCN(CCC(=O)Nc2ccc(C)c(C)c2)C1 (centres undefined),-3%,-1,7%,2,-5%,2%
COc1ccc(F)cc1S(=O)(=O)NCC(c1ccco1)S(=O)(=O)c1cccs1 (centres undefined),.,.,-5%,.,.,.
O=C(NCc1ccc2c(c1)CCN2C(=O)c1ccc(F)cc1)c1ccc(Br)o1,.,.,2%,.,.,.
C/C(=N\Nc1ccc(Cl)c(C(=O)O)c1)c1ccc(Br)s1,-18%,153*,-12%,59*,-12%,5%
COc1cc(/C=C\c2ccc(OC)cc2OC)cc(OC)c1,-2%,.,.,.,.,.
O=C(O)C(Cc1ccccc1[N+](=O)[O-])N1C(=O)c2ccccc2C1=O (centres undefined),.,.,-3%,.,-7%,.
CCOc1ccc(C(=O)Cn2cnc3ccccc3c2=O)cc1,4%,117*,0%,57*,-12%,-1%
CCCCCOC(=O)Nc1nc(=O)n(C2O[C@H](C)[C@@H](O)[C@@H]2O)cc1F (some centres undefined),.,.,-22%,.,.,.
O=C(NCCc1ccc(Cl)cc1)c1cnccn1,-5%,9,1%,17*,11%,5%
CCn1c2ccc(C)cc2c2nc3cc(C(=O)O)ccc3nc21,-13%,61*,-11%,44*,-1%,-11%
N=C1Sc2ccccc2C2=NCCCN12,-1%,.,.,.,.,.
COC(=O)c1scc(-c2ccc(C)cc2)c1S(=O)(=O)Nc1cc(C)c(Cl)cc1OC,.,.,5%,.,.,.
Cc1ccc(C(=O)OCC(=O)NC(C)C2CC3CCC2C3)cc1N (centres undefined),.,.,-6%,.,-4%,.
C/C(=N\NC(=O)c1ccc(Br)cc1)c1cccc(NC(=O)c2cccnc2)c1,-2%,70,-1%,13,4%,1%
O=C(O)c1ccc2nc(-c3cc4cc(Cl)ccc4oc3=O)[nH]c2c1,.,.,-14%,.,.,.
Cc1cccc([N+](=O)[O-])c1,.,.,2%,.,-6%,.
CN1CCN(S(=O)(=O)c2cccc(C(=O)NCCC3=CCCCC3)c2)CC1,.,.,0%,.,1%,.
CCc1nnc(NC(=O)c2cc(Cl)ccn2)s1,8%,77*,3%,41*,?,-2%
CC(=O)c1sc(NCCOc2ccc(C)cc2)nc1C,-25%,60*,1%,28*,7%,1%
